{
  "source": "ChEMBL document CHEMBL3988442",
  "about": "“University of Dundee, Small-Polar-MMV Screening Library” (2021)",
  "note": "Out of some 38,000 compounds screened, about 1,200 (3.2%) showed an effect of 50% or more. The median lay at about -58%. The sample as a whole holds a higher share of strong results than the screen did.",
  "data": [
    {"system": "Plasmodium falciparum", "assay": "Calibr Malaria Delayed Death Assay SOP", "type": "functional, organism-based", "parameters": "scale not given: in the data most compounds retested in dose-response had high values", "conditions": "concentration 4.99e-06 (unit not given; other assays of the set use mol/L)", "units": {"Percent Effect": "%"}, "values": [
      {"smiles": "CN1CCCCc2c1nc1c(c2N)CCC1.O=C(O)c1cc([N+](=O)[O-])ccc1Cl", "Percent Effect": 64.96},
      {"smiles": "Cc1cc(C2CCCN2C(=O)Nc2cn[nH]c2)on1", "note": "(configuration not stated)", "Percent Effect": -46.01},
      {"smiles": "COC(=O)[C@H](C)NC(=O)c1cnc(Cc2ccc(F)cc2)s1", "Percent Effect": -108.7},
      {"smiles": "CNC(=O)CN1CCC(CN(C)Cc2ccccc2N(C)C)CC1", "Percent Effect": -85.31},
      {"smiles": "Cc1nc(C)c(CC(=O)N2C[C@H]3CC[C@@H]2CN(c2cnccn2)C3)s1", "Percent Effect": -79.94},
      {"smiles": "CC(C)CN(Cc1ccccn1)Cc1ccccc1C(=O)O", "Percent Effect": -129.3},
      {"smiles": "CC(C)N(C)Cc1cnc2n1CCN(C(=O)c1cccs1)C2", "Percent Effect": 60.68},
      {"smiles": "CN(CCO)CC1COCCN1C(=O)C1(c2cccs2)CCCC1.O=CO", "note": "(configuration not stated)", "Percent Effect": 45.51},
      {"smiles": "CN(C)c1nc(N)nc(CN2CCCC2c2cccs2)n1", "note": "(configuration not stated)", "Percent Effect": 52.44},
      {"smiles": "COCCN1C[C@@H]2[C@@H](OC)CCN(Cc3ccco3)[C@@H]2C1.O=C(O)C(F)(F)F.O=C(O)C(F)(F)F", "Percent Effect": -1.66},
      {"smiles": "N#Cc1cccc(CS(=O)(=O)NCC(O)Cc2ccccc2)c1", "note": "(configuration not stated)", "Percent Effect": -10.83},
      {"smiles": "Cc1ccc(S(=O)(=O)NCCc2ccoc2)s1", "Percent Effect": -129},
      {"smiles": "Cc1ccc(NC2CCN(C(=O)COc3cccc(F)c3)CC2)nn1", "Percent Effect": -0.3434},
      {"smiles": "CCC(CC)CN1CCN(CC(=O)Nc2cccc3nsnc23)CC1", "Percent Effect": -38.36},
      {"smiles": "CCn1nccc1CNc1[nH]cnc2nncc1-2", "Percent Effect": -100.3},
      {"smiles": "Cc1cnn(CCNCc2csc(COc3ccccc3)n2)c1", "Percent Effect": 42.25},
      {"smiles": "CC(C)[C@@H]1CN(CCOc2ccccc2)C[C@H]1NS(=O)(=O)N(C)C", "Percent Effect": 40.07},
      {"smiles": "CC(C)CC(=O)NS(=O)(=O)c1ccc2c(c1)OCCCO2", "Percent Effect": -13.67},
      {"smiles": "CN(Cc1ccccc1O)CC1CCCN(CCc2ccc(Cl)cc2)C1", "note": "(configuration not stated)", "Percent Effect": -82.77},
      {"smiles": "O=C(O)C(F)(F)F.O=S(=O)(C1CC1)N1CCC2(CCCN(c3ncccn3)C2)C1", "note": "(configuration not stated)", "Percent Effect": -10.57},
      {"smiles": "O=C(C1CCCCC1)N1CCC2(CCCN2CC2CC2)CC1.O=C(O)C(F)(F)F", "Percent Effect": -22.84},
      {"smiles": "O=C(O)C(F)(F)F.O=C(c1cccc(F)c1)N1CCC2(CC1)CN(c1ccccn1)CCO2", "Percent Effect": -103.6},
      {"smiles": "CCC(=O)NCC(=O)NC(C)c1ccc(OCCC(C)C)cc1", "note": "(configuration not stated)", "Percent Effect": 22.17},
      {"smiles": "N#Cc1cccc(OCCN2CCCC2C(=O)Nc2nccs2)c1", "note": "(configuration not stated)", "Percent Effect": -33.68},
      {"smiles": "NC(=O)[C@H]1CCCN(c2nccc(-c3c[nH]nc3-c3cccnc3)n2)C1", "Percent Effect": -58.34},
      {"smiles": "Cc1nc(N(C)C)nc2c1COCC21CCN(C(=O)C2CC2)C1", "note": "(configuration not stated)", "Percent Effect": -124.4},
      {"smiles": "Cc1cc(NC(=O)C2CN(Cc3ccccc3)CCO2)ccn1", "note": "(configuration not stated)", "Percent Effect": -48},
      {"smiles": "FC(F)(F)CCc1ccnc(N[C@H]2CC[C@H](n3cnnc3)CC2)n1", "Percent Effect": -55.01},
      {"smiles": "O=C(C1CC1)N1CCC(c2nc(-c3ccccc3)n[nH]2)CC1", "Percent Effect": -99.03},
      {"smiles": "CCn1ccnc1CNCC(c1ccc(C)s1)N1CCOCC1", "note": "(configuration not stated)", "Percent Effect": 52.86},
      {"smiles": "O=C(NCc1cccs1)[C@@H]1CC[C@@H]2[C@@H](CCN2C2CCOCC2)O1.O=C(O)C(F)(F)F", "Percent Effect": -51.06},
      {"smiles": "c1csc(N2CCN(Cc3cc4n(n3)CCNC4)CC2)n1", "Percent Effect": -68.56},
      {"smiles": "COc1ccc(CN2CCCC2)cc1Oc1ccc(NC(C)=O)cc1", "Percent Effect": -51.76},
      {"smiles": "CNS(=O)(=O)c1cccc(CNC(=O)CCc2ccsc2)c1", "Percent Effect": -45.32},
      {"smiles": "O=C(O)C(F)(F)F.O=C(c1cccs1)N1CCOCC2(C1)CN(c1cccnc1)C(=O)CO2", "note": "(configuration not stated)", "Percent Effect": -98.48},
      {"smiles": "COc1ccc(CC(=O)Nc2ccc3ncn(C)c(=O)c3c2)cc1", "Percent Effect": -105.2},
      {"smiles": "COc1cccc(CN2CC[C@H](c3nnc(C)o3)C2)c1", "Percent Effect": -103.2},
      {"smiles": "CN(C)CC(=O)N1CCc2sc(C(=O)NCC3CC3)cc21.O=C(O)C(F)(F)F", "Percent Effect": -49.99},
      {"smiles": "COC(=O)NCC(=O)NCC(C)(C)c1cccc(Br)c1", "Percent Effect": 84.11},
      {"smiles": "CN(C)CC1(O)CCN(S(=O)(=O)c2cccc(F)c2)C1", "note": "(configuration not stated)", "Percent Effect": 65.12},
      {"smiles": "NC(=O)CS(=O)(=O)Cc1csc(-c2ccc(F)cc2)n1", "Percent Effect": -114.2},
      {"smiles": "COc1ccc(CN2CCN(CCn3ccnc3)CC2)cc1F", "Percent Effect": -77.09},
      {"smiles": "CC(C(=O)Nc1ccc(N2CCCCC2)nc1)n1ccnc1", "note": "(configuration not stated)", "Percent Effect": -81.15},
      {"smiles": "Cc1ccc(CN2CC[C@H]3CO[C@H](CN(C)Cc4ccco4)[C@H]3C2)s1.O=C(O)C(F)(F)F.O=C(O)C(F)(F)F", "Percent Effect": 57.63},
      {"smiles": "CC(C)c1cc(NC(=O)c2ccc(C(=O)NC(C)(C)C)cc2)[nH]n1", "Percent Effect": 62.94},
      {"smiles": "Cc1cc(F)c(S(=O)(=O)NCCCN2CCC(O)CC2)cc1F", "Percent Effect": -91.17},
      {"smiles": "CCn1cc(CNC2CCN(c3c(F)cccc3F)C2)cn1", "note": "(configuration not stated)", "Percent Effect": -15.51}
    ]}
  ]
}
